Screening results from PubChem BioAssay.
C diff HTS: C. difficile growth inhibition; Clostridium difficile clinical isolate growth, OD600, 24 h; hits give low values; growth activity, negative = inhibition, % at 16 µg/mL (by protocol); hit rate 0.25% among 86,000;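 active means mean growth activity at or below -80% and every replicate also at or below -80%; inconclusive means mean at or below -80% but some replicate above -80%; inactive means mean growth activity above -80%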
T cruzi growth-1: blocks T. cruzi growth in NIH3T3 culture; T. cruzi beta-gal in NIH3T3, GalScreen luminescence, 90 h; inhibition, % at 8.34 µM; hit rate 5.9% among 77,000;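 active means mean inhibition above about 93%, with at least 55% of replicates each passing it, limit read from the data, passing the limit was not always enough; inconclusive means only one of those two conditions holds; inactive means neither condition holds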
Pf Dd2 growth: blocks growth of Plasmodium falciparum Dd2 parasites | P. falciparum Dd2 growth, SYBR Green, 72 h; hits give low values | activity change, % at 10 µM | hit rate 2.3% among 94,000 | AID 1159554; in the data active means activity change below about -80%; inconclusive means no clear call, values can overlap the other calls
T cruzi growth-2: blocks T. cruzi growth in NIH3T3 host cells; shares compounds with T cruzi growth-1; hit rate 72% among 5,600; AID 651739; T. cruzi beta-gal in NIH3T3, GalScreen luminescence, 90 h; inhibition, % at 8.35 µM;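 active means mean replicate inhibition above about 95% and at least 55% of replicates individually reaching it, limit read from the data; inconclusive means only one of the two criteria is met; inactive means neither criterion is met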
T cruzi growth-3: inhibitors of T. cruzi proliferation | AID 651740 | T. cruzi beta-gal in NIH3T3, GalScreen luminescence, 90 h | hit rate 21% among 5,600 | inhibition, % at 2.09 µM | shares compounds with T cruzi growth-1;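 active means mean inhibition above about 95%, with at least 55% of replicates also reaching it, limit read from the data; inconclusive means meets just one of the two conditions; inactive means meets neither condition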
NIH3T3 tox: NIH/3T3 (mouse) viability loss | cytotoxicity (signal decrease), % at 8.35 µM | shares compounds with T cruzi growth-1 | NIH/3T3 viability, CellTiter-Glo ATP luminescence, 90 h | AID 651742 | hit rate 14% among 5,600;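 active means mean signal decrease across replicates above about 35% based on untreated-well scatter, with enough replicates individually passing, limit read from the data; inconclusive means no rule stated though some were filed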
3T3 cytotox 2: kills mouse NIH/3T3 fibroblasts. shares compounds with T cruzi growth-1. NIH/3T3 viability, CellTiter-Glo ATP luminescence, 90 h. inhibition, % at 24.9 µM. hit rate 56% among 5,600;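 active means mean loss of cell viability signal at or above a set limit, and enough replicates individually reaching it; inconclusive means meets only the mean limit or only the replicate share; inactive means meets neither condition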
Each line names hits and unclear results; the compound was inactive in the other large screens (follow-up assays come after a bar, where shown). The list is not random: actives were taken first. Their share in the collection is about 6.8%.

COc1ccc(S(=O)(=O)Nc2ccc3c(c2)C(=O)N([C@@H](C)CO)C[C@H](C)[C@H](CN(C)C(=O)CCCN(C)C)OCCCC[C@H](C)O3)cc1	none
Cc1ccc(S(=O)(=O)N2C[C@H](O)COC[C@@H]3O[C@@H](CC(=O)NCc4ccc(Cl)c(Cl)c4)CC[C@H]32)cc1	none (no result: C diff HTS)
C[C@H]1CN([C@@H](C)CO)C(=O)Cc2cc(NC(=O)Cn3cnnn3)ccc2O[C@H]1CN(C)C(=O)Nc1ccc(F)cc1	none (no result: C diff HTS)
C/C=C/c1ccc2c(c1)O[C@@H](CN(C)C(=O)Nc1ccc(C(F)(F)F)cc1)[C@@H](C)CN([C@H](C)CO)S2(=O)=O	T cruzi growth-1 110 | T cruzi growth-2 101 | T cruzi growth-3 inactive | NIH3T3 tox 59 | 3T3 cytotox 2 52
COc1ccc(C#Cc2cnc3c(c2)C(=O)N([C@H](C)CO)C[C@H](C)[C@H](CN(C)Cc2cccc(C(F)(F)F)c2)O3)cc1OC	T cruzi growth-1 127.0 | T cruzi growth-2 106.5 | T cruzi growth-3 inactive | NIH3T3 tox inactive | 3T3 cytotox 2 inactive
C[C@@H](O)C#Cc1ccc([C@H]2[C@@H](CO)N3CCCCN(C(=O)c4cccc(F)c4)C[C@@H]23)cc1	T cruzi growth-1 100 | T cruzi growth-2 inactive | T cruzi growth-3 inactive | NIH3T3 tox inactive | 3T3 cytotox 2 inactive
O=C(c1ccc(F)cc1)N1CCCCN2[C@H](CO)[C@@H](c3ccc(-c4ccccc4)cc3)[C@@H]2C1	none
CO[C@@H]1CN(C)C(=O)c2cc(NC(=O)Nc3cccc(Cl)c3)ccc2OC[C@@H](C)NC[C@H]1C	none (no result: C diff HTS)
N#C[C@H]1[C@H](c2ccc(-c3cccc(F)c3)cc2)[C@@H](CO)N1S(=O)(=O)c1cccc(F)c1	T cruzi growth-1 98 | T cruzi growth-2 105 | T cruzi growth-3 inactive | NIH3T3 tox 41 | 3T3 cytotox 2 104
O=C(Nc1ccccc1)N[C@H]1CC[C@H](CCNS(=O)(=O)c2cccc(F)c2)O[C@@H]1CO	none
C[C@H]1CN([C@@H](C)CO)S(=O)(=O)c2ccc(C#CC3CCCC3)cc2O[C@@H]1CN(C)C	T cruzi growth-1 100 | T cruzi growth-2 105 | T cruzi growth-3 inactive | NIH3T3 tox inactive | 3T3 cytotox 2 104
C[C@H](CO)N1C[C@H](C)[C@H](CN(C)S(=O)(=O)c2cccs2)Oc2ccc(NC(=O)Cc3ccccc3)cc2CC1=O	none
CCC(=O)N1CC[C@H]2[C@H](CO)Nc3ccc(-c4ccc(C(=O)N(C)C)cc4)cc3[C@H]21	T cruzi growth-1 107 | T cruzi growth-2 104 | T cruzi growth-3 inactive | NIH3T3 tox inactive | 3T3 cytotox 2 inactive
CCCNC(=O)C[C@@H]1CC[C@@H]2[C@H](COc3ccc(NC(=O)c4ccc5c(c4)OCO5)cc3C(=O)N2C)O1	none
C[C@@H]1CN([C@@H](C)CO)C(=O)c2cc(NS(=O)(=O)c3cn(C)cn3)ccc2O[C@H]1CN(C)Cc1ccc2c(c1)OCO2	none (no result: C diff HTS)
Cc1ccccc1S(=O)(=O)N(C)C[C@@H]1OCc2cnnn2CCCC(=O)N([C@@H](C)CO)C[C@@H]1C	T cruzi growth-1 inconclusive | T cruzi growth-2 inactive | T cruzi growth-3 inactive | NIH3T3 tox inactive | 3T3 cytotox 2 inactive
Cc1ccc(S(=O)(=O)N(C)C[C@@H]2OCCCC[C@@H](C)Oc3ccc(NC(=O)Cc4ccccc4)cc3C(=O)N([C@@H](C)CO)C[C@H]2C)cc1	none (no result: C diff HTS)
O=C(NC[C@@H]1[C@H](c2ccccc2)[C@H](CO)N1CC1CCCC1)C1CC1	none (no result: T cruzi growth-1)
C[C@H](CO)N1C[C@H](C)[C@H](CN(C)C(=O)C2CCCCC2)OCCCC[C@H](C)Oc2ccc(NS(=O)(=O)c3ccc(Cl)cc3)cc2C1=O	none
O=C(Cc1ccccc1)N1CC(=O)N2[C@H](C1)[C@H](c1ccc(C3=CCCC3)cc1)[C@@H]2CO	none (no result: T cruzi growth-1)
CO[C@H](CN(C)S(=O)(=O)c1cccc(Cl)c1)[C@H](C)CN([C@H](C)CO)S(=O)(=O)c1cccc(Cl)c1	T cruzi growth-1 101 (no result: C diff HTS) | T cruzi growth-2 113 | T cruzi growth-3 inactive | NIH3T3 tox inconclusive | 3T3 cytotox 2 60
C[C@@H]1CN([C@@H](C)CO)S(=O)(=O)c2ccc(C#CC3CCCC3)cc2O[C@@H]1CN(C)C(=O)Cc1ccncc1	T cruzi growth-1 122 | T cruzi growth-2 97 | T cruzi growth-3 inactive | NIH3T3 tox inactive | 3T3 cytotox 2 62
Cc1ccc(S(=O)(=O)Nc2ccc3c(c2)C(=O)N([C@@H](C)CO)C[C@@H](C)[C@H](CN(C)C(=O)Nc2cccc4ccccc24)OCCCC[C@@H](C)O3)cc1	T cruzi growth-1 102.5 | T cruzi growth-2 108.8 | T cruzi growth-3 inactive | NIH3T3 tox inactive | 3T3 cytotox 2 inactive
C[C@H]1CN([C@@H](C)CO)S(=O)(=O)c2ccc(C#CCC3CCCC3)cc2O[C@H]1CN(C)C(=O)CN(C)C	none
COc1ccc2c3c(n(C)c2c1)[C@H](CO)N(C(=O)Nc1cccc(F)c1)CC31CCN(C)CC1	none (no result: C diff HTS, T cruzi growth-1)
C[C@H](CO)N1C[C@H](C)[C@@H](CN(C)Cc2ccncc2)OCCCC[C@H](C)Oc2ccc(NS(C)(=O)=O)cc2C1=O	none
COc1ccc(CNC(=O)c2cc3c(c(-c4cccc(-c5cccc(C#N)c5)c4)n2)[C@H](CCO)N([S@@](=O)C(C)(C)C)C3)cc1	none (no result: C diff HTS)
C[C@@H]1CN([C@@H](C)CO)C(=O)c2cccc(NC(=O)Nc3ccccc3)c2O[C@@H]1CN(C)CC1CCCCC1	none
COc1ccc2c3c(n(C)c2c1)[C@H](CO)N(C(C)=O)CC31CN(C(=O)C2CCOCC2)C1	none (no result: T cruzi growth-1)
COc1ccc2c3c(n(C)c2c1)[C@@H](CO)N(C(=O)Cc1ccccn1)CC31CN(CC2CCOCC2)C1	none (no result: T cruzi growth-1)
COc1ccccc1C#Cc1ccc2c(c1)O[C@@H](CN(C)Cc1cccnc1)[C@H](C)CN([C@H](C)CO)S2(=O)=O	none (no result: T cruzi growth-1)
C[C@H]1CN([C@@H](C)CO)S(=O)(=O)c2ccc(C3=CCCCC3)cc2O[C@@H]1CN(C)S(C)(=O)=O	none
C[C@H](CO)N1C[C@H](C)[C@@H](CN(C)S(=O)(=O)c2cn(C)cn2)Oc2ccc(NC(=O)Cn3cnnn3)cc2CC1=O	none
COc1ccc(NC(=O)Nc2ccc3c(c2)C(=O)N([C@@H](C)CO)C[C@@H](C)[C@@H](CN(C)C(=O)Nc2ccc(C(F)(F)F)cc2)OCCCC[C@@H](C)O3)cc1	T cruzi growth-1 inconclusive | T cruzi growth-2 101 | T cruzi growth-3 107 | NIH3T3 tox inactive | 3T3 cytotox 2 inactive
COc1ccc2c3c(n(C)c2c1)[C@H](CO)NCC31CN(C(=O)Nc2ccc3c(c2)OCO3)C1	none (no result: T cruzi growth-1)
C[C@@H]1CCCCO[C@@H](CN(C)Cc2ccc3c(c2)OCO3)[C@H](C)CN([C@@H](C)CO)C(=O)c2cc(NC(=O)Nc3cccc4ccccc34)ccc2O1	T cruzi growth-1 inconclusive | T cruzi growth-2 104 | T cruzi growth-3 inconclusive | NIH3T3 tox inactive | 3T3 cytotox 2 47
C[C@@H]1CN([C@@H](C)CO)C(=O)c2cccc(NC(=O)NC3CCCCC3)c2O[C@@H]1CN(C)Cc1ccccc1	none
COc1ccccc1-c1ccccc1[C@H]1[C@H](C#N)N(C(=O)C2CC2)[C@H]1CO	none (no result: T cruzi growth-1)
